Bcl-xL primary: inhibitors of human Bcl-xL | GST-Bcl-xL / FITC-Bim BH3 peptide fluorescence polarization | inhibition, % at 10.9 µM | actives 0.7% (n = 320,000) | AID 2129;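 active = inhibition above the mean of all tested compounds plus 3 SD, cutoff set per campaign, cut at about 30% in these data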;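 note: 0% = DMSO wells and 100% = unlabeled Bim-BH3 peptide competitor; inhibitors lower millipolarization by displacing the labeled peptide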
Target sequence (Q07817 whole entry, looked up): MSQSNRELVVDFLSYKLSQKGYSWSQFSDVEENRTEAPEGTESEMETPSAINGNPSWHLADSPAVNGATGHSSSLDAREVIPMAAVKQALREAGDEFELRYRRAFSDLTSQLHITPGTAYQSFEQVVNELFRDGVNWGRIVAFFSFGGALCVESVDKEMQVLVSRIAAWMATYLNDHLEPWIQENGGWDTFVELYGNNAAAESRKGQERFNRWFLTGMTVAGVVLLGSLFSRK
Mcl1-Noxa inh: disrupts binding of human Mcl-1 to Noxa peptide | TR-FRET Mcl-1/Noxa peptide binding, 2 h | inhibition, % at 21.7 µM | actives 1.5% (n = 220,000);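 active = compounds that cut the protein-peptide binding signal by more than 50% relative to plate controls in a single-dose test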;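 note: His-tagged Mcl-1 with rhodamine Noxa BH3 peptide and terbium anti-His antibody; 0% = Mcl-1 plus Noxa peptide wells and 100% = peptide-only wells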
Target sequence (Q07820 whole entry, looked up): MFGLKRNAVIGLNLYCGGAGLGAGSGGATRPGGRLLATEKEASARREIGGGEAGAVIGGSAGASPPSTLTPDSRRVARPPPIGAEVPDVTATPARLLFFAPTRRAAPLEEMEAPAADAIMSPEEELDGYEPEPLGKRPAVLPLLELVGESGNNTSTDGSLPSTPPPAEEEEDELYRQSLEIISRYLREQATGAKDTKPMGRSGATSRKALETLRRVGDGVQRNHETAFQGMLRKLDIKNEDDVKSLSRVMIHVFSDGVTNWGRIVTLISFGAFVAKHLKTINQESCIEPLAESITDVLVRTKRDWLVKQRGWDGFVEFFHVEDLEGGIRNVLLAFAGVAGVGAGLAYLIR
Mcl1-Bid inh: Mcl-1/Bid interaction inhibition; inhibition, % at 21.7 µM; TR-FRET Mcl-1/Bid-Dy647 peptide binding, 1536-well; Q07820; actives 0.97% (n = 220,000);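 active = compounds that cut the binding signal by more than half at the single screening dose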;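 note: His-tagged Mcl-1 with europium anti-His antibody binding Bid BH3 peptide; 0% = Mcl-1 plus peptide wells and 100% = peptide-only wells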
Mcl-1 Bim block: disrupts Bim peptide binding to human Mcl-1; Q07820; Bead-based flow cytometry, Bim peptide-Mcl-1 binding; inhibition, % at 10 µM; actives 0.1% (n = 190,000); AID 1009; in the data active = inhibition above about 40%;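 note: 0% = no compound tracer wells and 100% = peptide blocker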
MCL1 BIM primary: MCL1-BIM-BH3 interaction inhibition (human) | GST-MCL1 / FITC-Bim-BH3 fluorescence polarization | actives 0.68% (n = 320,000) | inhibition, % at 10.9 µM | Q07820;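 active = inhibition above the mean inhibition of all tested compounds plus 3 SD, set per campaign, cut at about 40% in these data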;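 note: 0% = DMSO wells and 100% = unlabeled Bim-BH3 peptide control; higher means more loss of mP so more displacement of Bim peptide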
GLD-1 RNA inh: GLD-1-TGE RNA interaction inhibition (C. elegans) | Q17339 | purified GLD-1 + fluorescein TGE RNA, fluorescence polarization | inhibition, % at 5.96 µM | actives 0.44% (n = 320,000);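 active = percent inhibition above a per-plate cutoff, the plate mean of test compounds plus 3 SD, cut at about 30% in these data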;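 note: 0% = DMSO wells with GLD-1 and probe and 100% = wells lacking GLD-1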
BCLXL inh confirm: Bcl-xL (human) inhibition, MCL1 counter-screen confirmation; GST-Bcl-xL / FITC-Bim BH3 peptide FP binding; inhibition, % at 10.9 µM; AID 2166; actives 54% (n = 1,700); shares compounds with MCL1 BIM primary;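 active = inhibition above a cutoff equal to the mean inhibition of all tested compounds plus 3 SD, cut at about 30% in these data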;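 note: 0% = DMSO wells and 100% = unlabeled Bim BH3 control peptide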
MCL1 BIM confirm: MCL1-BIM-BH3 interaction inhibition, confirmation; shares compounds with MCL1 BIM primary; GST-MCL1 / FITC-Bim-BH3 fluorescence polarization; inhibition, % at 10.9 µM; actives 61% (n = 1,700); AID 2168;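 active = inhibition above the average of all tested compounds plus 3 SD, cut at about 40% in these data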;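 note: 0% = DMSO wells and 100% = unlabeled Bim-BH3 control peptide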
GLD-1 TGE cf: confirmation of C. elegans GLD-1 TGE RNA binding inhibitors. shares compounds with GLD-1 RNA inh. actives 10% (n = 550). GLD-1/FL-TGE RNA fluorescence polarization, biochemical. inhibition, % at 5.96 µM. AID 2459;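 active = average inhibition across triplicates above the hit cutoff set in the primary screen, cut at about 32% in these data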;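 note: 0% = GLD-1 with RNA probe and DMSO and 100% = wells lacking GLD-1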
* hit, by the source's call. Sampled rows, rich in hits. Any-hit rate of the full collection: about 2.3%.

How did COC(=O)C(Nc1nccs1)(OC)C(F)(F)F (stereo unspecified) do in these assays?
Bcl-xL primary: 61*; Mcl1-Noxa inh: -13; Mcl1-Bid inh: -31; Mcl-1 Bim block: -4; MCL1 BIM primary: 68*; GLD-1 RNA inh: 7; BCLXL inh confirm: 71*; MCL1 BIM confirm: 106*

What do the screens show for `O=C(N/C(=C\c1ccco1)C(=O)N1CCCC1CO)c1ccccc1` (stereo unspecified)?
Bcl-xL primary: 21; MCL1 BIM primary: 22; GLD-1 RNA inh: 17

How did COc1cccc(/C=N/NC(=O)c2cc3cc([N+](=O)[O-])ccc3s2)c1O do in these assays?
Bcl-xL primary: 10; Mcl1-Noxa inh: 68*; Mcl1-Bid inh: 84*; Mcl-1 Bim block: 6; MCL1 BIM primary: 45*; GLD-1 RNA inh: 8; BCLXL inh confirm: 20; MCL1 BIM confirm: 90*

What do the screens show for `O=C(COc1ccc(/C=N/NS(=O)(=O)c2ccccc2)cc1)Nc1ccccc1`?
Bcl-xL primary: 4; Mcl1-Noxa inh: -4; Mcl1-Bid inh: -35; Mcl-1 Bim block: 1; MCL1 BIM primary: 2; GLD-1 RNA inh: 2

What do the screens show for `CC(C)Oc1ccc(CC(=O)NNC(=S)Nc2ccccc2)cc1`?
Bcl-xL primary: 7; Mcl1-Noxa inh: -48; Mcl1-Bid inh: -143; MCL1 BIM primary: 186*; GLD-1 RNA inh: 0; BCLXL inh confirm: -29; MCL1 BIM confirm: -53

How did COc1ccc(OCC(O)CNC(=O)c2ccc(Br)cc2)cc1 (stereo unspecified) do in these assays?
Bcl-xL primary: 4; Mcl1-Noxa inh: -20; Mcl1-Bid inh: 2; Mcl-1 Bim block: -2; MCL1 BIM primary: 4; GLD-1 RNA inh: 4

How did Cc1cc(NC(=O)CSc2nnc(CNC(=O)c3ccc(C(C)(C)C)cc3)o2)no1 do in these assays?
Bcl-xL primary: 1; MCL1 BIM primary: 2; GLD-1 RNA inh: 3

What do the screens show for `CCOC(=O)c1cnc(-n2[nH]c(C)cc2=O)[nH]c1=O`?
Bcl-xL primary: 1; Mcl1-Noxa inh: -9; Mcl1-Bid inh: -164; Mcl-1 Bim block: 1; MCL1 BIM primary: 74*; GLD-1 RNA inh: -4; BCLXL inh confirm: 5; MCL1 BIM confirm: 81*

How did CC(=O)Nc1ccc(N=Cc2nc(-c3ccc(C)cc3)oc2O)cc1 do in these assays?
Bcl-xL primary: 89*; Mcl1-Noxa inh: 65*; Mcl1-Bid inh: 64*; Mcl-1 Bim block: 2; MCL1 BIM primary: 90*; GLD-1 RNA inh: 31*; BCLXL inh confirm: 60*; MCL1 BIM confirm: 61*

Results for O=C(CSc1nc2ccccc2s1)Nc1cc(S(=O)(=O)N2CCOCC2)ccc1O ?
Bcl-xL primary: 16; Mcl1-Noxa inh: 105*; Mcl1-Bid inh: 32; Mcl-1 Bim block: 13; MCL1 BIM primary: 43*; GLD-1 RNA inh: 3; BCLXL inh confirm: 23; MCL1 BIM confirm: 49*

Results for COc1ccc(-c2oc(=O)n(C)c2-c2ccc(OC)cc2)cc1 ?
Bcl-xL primary: 5; MCL1 BIM primary: 6; GLD-1 RNA inh: 7

How did O=C(NCc1cccc(C(F)(F)F)c1)c1ccc[nH]1 do in these assays?
Bcl-xL primary: -1; MCL1 BIM primary: -14; GLD-1 RNA inh: 4

How did CCOc1cc(-c2ccc(N)c(OCC)c2)ccc1N do in these assays?
Bcl-xL primary: 148*; Mcl1-Noxa inh: 8; Mcl1-Bid inh: -20; Mcl-1 Bim block: 0; MCL1 BIM primary: 174*; GLD-1 RNA inh: 127*; BCLXL inh confirm: 134*; MCL1 BIM confirm: 183*

How did O=C1NCC(COCc2ccccc2)O1 (stereo unspecified) do in these assays?
Bcl-xL primary: 26; Mcl1-Noxa inh: 7; Mcl1-Bid inh: -6; Mcl-1 Bim block: 1; MCL1 BIM primary: 54*; GLD-1 RNA inh: 12; BCLXL inh confirm: 10; MCL1 BIM confirm: 12

How did NS(=O)(=O)c1ccc(CNC(=O)c2cc(-c3cccnc3)nc3ccc(Br)cc23)cc1 do in these assays?
Bcl-xL primary: 3; MCL1 BIM primary: 51*; GLD-1 RNA inh: 7; BCLXL inh confirm: 5; MCL1 BIM confirm: -3

What do the screens show for `Cn1c(=O)c(C(=O)COC(=O)c2cc(C3CC3)nc3ccccc23)c(N)n(Cc2ccccc2)c1=O`?
Bcl-xL primary: -13; Mcl1-Noxa inh: 3; Mcl1-Bid inh: -8; Mcl-1 Bim block: -1; MCL1 BIM primary: -29; GLD-1 RNA inh: -17

What do the screens show for `CN1CCC2(CC1)C1CN(C)CC=C1C(C#N)=C(N)C2(C#N)C#N` (stereo unspecified)?
Bcl-xL primary: 120*; Mcl1-Noxa inh: -8; Mcl1-Bid inh: -24; Mcl-1 Bim block: -1; MCL1 BIM primary: 140*; GLD-1 RNA inh: 20; BCLXL inh confirm: 117*; MCL1 BIM confirm: 146*

How did O=C(NC(=S)N1CCCCCC1)c1ccccc1Cl do in these assays?
Bcl-xL primary: 6; Mcl1-Noxa inh: 7; Mcl1-Bid inh: -24; Mcl-1 Bim block: 0; MCL1 BIM primary: 4; GLD-1 RNA inh: -2

How did COCCn1c(=NC(=O)c2cccs2)sc2cc(NC(C)=O)ccc21 do in these assays?
Bcl-xL primary: 1; Mcl1-Noxa inh: 10; Mcl1-Bid inh: 5; Mcl-1 Bim block: -7; MCL1 BIM primary: 0; GLD-1 RNA inh: 2

How did Cc1cc(C)c(S(=O)(=O)NCc2cn3c(C)csc3n2)c(C)c1 do in these assays?
Bcl-xL primary: 11; Mcl1-Noxa inh: -54; Mcl1-Bid inh: -143; Mcl-1 Bim block: -4; MCL1 BIM primary: 8; GLD-1 RNA inh: -4

Results for CC(=O)Oc1ccc(N2C(=O)C3C(C2=O)C(C(=O)c2ccc(Cl)cc2)N2CCCC32)cc1 (stereo unspecified) ?
Bcl-xL primary: 78*; Mcl1-Noxa inh: 17; Mcl1-Bid inh: -21; MCL1 BIM primary: 74*; GLD-1 RNA inh: 58*; BCLXL inh confirm: 66*; MCL1 BIM confirm: 86*; GLD-1 TGE cf: 14

Results for CN(C)CCNc1c(N)c(=O)oc2ccccc12 ?
Bcl-xL primary: 2; Mcl1-Noxa inh: 23; Mcl1-Bid inh: -27; Mcl-1 Bim block: -2; MCL1 BIM primary: 2; GLD-1 RNA inh: 0

How did C/C(N)=C(/C#N)C(=O)CSc1nnc(NC(C)C)s1 do in these assays?
Bcl-xL primary: 11; Mcl1-Noxa inh: 48; Mcl1-Bid inh: -45; Mcl-1 Bim block: 0; MCL1 BIM primary: 51*; GLD-1 RNA inh: 4; BCLXL inh confirm: 26; MCL1 BIM confirm: 78*

Compound activity (PubChem)
